Assay results taken from the supplement of paper PMC6555819.

How the values were obtained:
Test in all cases: PBM binding z-score (relative to random genomic background probes); higher = stronger binding; sequences stand for … in GC…GCGATTGACAGCGTAGAATGAAGG
[1] = test system: FXR:RXRa (NR concentration 270 nM, RXRa partner concentration 90 nM)
How it was run: (§1)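 On custom Agilent 4×180K arrays, double-stranded probes with 34-nt variable regions carried direct-repeat seeds, single-nucleotide variants, half-site ablations or random human genomic background. Ligand-free nuclear receptor dimers were applied for 1 h, and binding was read with antibodies against each partner (one per run). Binding z-scores come from regression-normalized fluorescence, with the random background probes as reference.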

[2] = test system: LXRa:RXRa (NR concentration 270 nM, RXRa partner concentration 90 nM)
How it was run: as §1

[3] = test system: LXRa homodimer (NR concentration 270 nM)
How it was run: as §1

[4] = test system: LXRb:RXRa (NR concentration 270 nM, RXRa partner concentration 90 nM)
How it was run: as §1

[5] = test system: LXRb homodimer (NR concentration 270 nM)
How it was run: as §1

[6] = test system: PPARa:RXRa (NR concentration 270 nM, RXRa partner concentration 90 nM)
How it was run: as §1

[7] = test system: PPARg:RXRa (NR concentration 180 nM, RXRa partner concentration 90 nM)
How it was run: as §1

[8] = test system: PPARg:RXRa 270nM:90nM, anti-RXR (NR concentration 270 nM, RXRa partner concentration 90 nM)
How it was run: as §1

[9] = test system: PPARg:RXRa 30nM:10nM, anti-RXR (NR concentration 30 nM, RXRa partner concentration 10 nM)
How it was run: as §1

[10] = test system: PPARg:RXRa 90nM:30nM, anti-RXR (NR concentration 90 nM, RXRa partner concentration 30 nM)
How it was run: as §1

[11] = test system: PPARg:RXRa DBDmut IVT, anti-RXR (DBD mutation: RXRa K156A/R161A, NR concentration 270 nM, RXRa partner concentration 90 nM)
How it was run: as §1

[12] = test system: PPARg:RXRa IVT, anti-PPARg (NR concentration 270 nM, RXRa partner concentration 90 nM)
How it was run: as §1

[13] = test system: PPARg DBDmut:RXRa IVT, anti-PPARg (DBD mutation: PPARg1 K132A/R137A, NR concentration 270 nM, RXRa partner concentration 90 nM)
How it was run: as §1

[14] = test system: PPARg DBDmut IVT, anti-PPARg (DBD mutation: PPARg1 K132A/R137A, NR concentration 270 nM)
How it was run: as §1

[15] = test system: PPARg homodimer (NR concentration 180 nM)
How it was run: as §1

[16] = test system: PXR:RXRa (NR concentration 270 nM, RXRa partner concentration 90 nM)
How it was run: as §1

[17] = test system: PXR homodimer (NR concentration 270 nM)
How it was run: as §1

[18] = test system: RARa:RXR (NR concentration 270 nM, RXRa partner concentration 90 nM)
How it was run: as §1

[19] = test system: RARa homodimer (NR concentration 270 nM)
How it was run: as §1

[20] = test system: RARb:RXRa (NR concentration 270 nM, RXRa partner concentration 90 nM)
How it was run: as §1

Sequence | PBM binding z-score [1] | PBM binding z-score [2] | PBM binding z-score [3] | PBM binding z-score [4] | PBM binding z-score [5] | PBM binding z-score [6] | PBM binding z-score [7] | PBM binding z-score [8] | PBM binding z-score [9] | PBM binding z-score [10] | PBM binding z-score [11] | PBM binding z-score [12] | PBM binding z-score [13] | PBM binding z-score [14] | PBM binding z-score [15] | PBM binding z-score [16] | PBM binding z-score [17] | PBM binding z-score [18] | PBM binding z-score [19] | PBM binding z-score [20]
CAAACTAGGTCACAGAGGTTAAAGTCCGTGCGTA | 5.89 | 5.17 | 3.01 | 4.28 | 0.562 | 6.05 | 9.43 | 7.64 | 5.91 | 7.56 | 8.23 | 9.05 | 7.06 | 4.73 | 2.92 | 4.74 | 3.84 | 4.65 | 1.69 | 4.62
ACTCGGAGGACAAACGTCAGAGCTACGCCAGTGA | -0.117 | -0.418 | -0.482 | -0.769 | -0.602 | -0.386 | 0.904 | 0.765 | -0.389 | 0.589 | -0.0796 | -0.507 | -0.617 | -0.00127 | -0.209 | -0.77 | -0.0928 | -0.299 | -0.122 | 0.951
CGAACTAGGTCAACGACAGTGAATCTCCGCACGC | 3.59 | 2.08 | 0.0952 | 1.47 | -0.0209 | 4.54 | 7.37 | 6.13 | 3.91 | 5.64 | 7.66 | 7.96 | 4.33 | 5.05 | 2.87 | 0.983 | -0.0485 | 1.99 | -0.0648 | 3.83
CCTCGGAGGACAACAGGAGGTCAAAGCTGCCAGA | 2.61 | 4.28 | 5.15 | 3.51 | 0.0871 | 3.68 | 1.17 | 1.56 | -0.109 | 0.958 | 0.133 | 1.07 | -0.509 | -2.06 | 2.31 | 4.04 | 1.35 | 4.12 | 0.524 | 3.25
CAAACTAGGTCACAGAGGGCAAAGTCCGTGCGTA | 5.08 | 4.6 | 2.26 | 3.61 | 0.517 | 5.45 | 8.81 | 7.31 | 5.42 | 7.28 | 8.48 | 8.83 | 5.61 | 4.71 | 1.95 | 4.26 | 4.07 | 3.86 | 0.666 | 4.54
CCCACTGGGCCATTCAGAGGTCATTGATCATATG | 2.54 | 4.33 | 5.65 | 3.72 | 0.313 | 3.79 | 2.37 | 3.28 | 0.826 | 2.27 | 3.42 | 4.55 | 0.045 | -0.746 | 1.93 | 4.67 | 2 | 4.2 | 0.72 | 2.96
ACTCGGAGGACAAAGGTCACAGCTACGCCAGTGA | 5.25 | 5.76 | 3.07 | 4.75 | 0.774 | 5.97 | 9.11 | 7.86 | 6.87 | 8.74 | 1.61 | 4.71 | 0.569 | -0.0483 | 5.62 | 5.5 | 0.867 | 6.75 | 3.36 | 5.12
